Compound activity (PubChem)
Rows were chosen to be rich in hits. Some 0.95% of all compounds tested hit in one or more screens of this group.
LmPK inhibitor = qHTS Assay for Inhibitors of Leishmania Mexicana Pyruvate Kinase (LmPK) | purified LmPK, Kinase-Glo ATP luminescence, 1 h | Potency, µM (highest dose often 57.5 µM), hits mostly inhibitors | 0.37% of 290,000 active | AID 1721, 2009
Target sequence (Q27686 whole entry, looked up): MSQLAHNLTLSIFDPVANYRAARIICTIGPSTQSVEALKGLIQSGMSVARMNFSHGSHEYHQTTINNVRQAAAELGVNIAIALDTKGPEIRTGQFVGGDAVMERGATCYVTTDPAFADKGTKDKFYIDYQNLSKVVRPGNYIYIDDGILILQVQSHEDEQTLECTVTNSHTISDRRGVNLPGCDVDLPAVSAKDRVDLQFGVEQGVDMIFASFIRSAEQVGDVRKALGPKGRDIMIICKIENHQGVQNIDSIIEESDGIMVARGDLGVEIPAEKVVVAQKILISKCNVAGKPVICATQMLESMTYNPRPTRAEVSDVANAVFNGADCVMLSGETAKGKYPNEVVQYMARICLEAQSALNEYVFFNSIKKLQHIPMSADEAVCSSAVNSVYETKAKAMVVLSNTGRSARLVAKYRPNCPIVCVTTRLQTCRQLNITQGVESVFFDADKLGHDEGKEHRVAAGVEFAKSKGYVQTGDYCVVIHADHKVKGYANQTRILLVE
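Kinase-Glo luminescence read after 1 h RT reaction of 0.1 nM LmPK with 0.5 mM PEP and 0.1 mM ADP. Activity scaled between uninhibited and enzyme-free controls.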
RE007 growth inh = qHTS Assay for Inhibitors of the HIV-1 protein Vpr | S. pombe RE007 Vpr strain, BacTiter-Glo ATP luminescence, 24 h | Potency, µM (top dose mostly 92.2 µM), usual class: inhibitors | 0.21% of 360,000 active; active = well fitted falling curve with a large enough effect; inconclusive = small, poorly fitted or top-dose-only effect; inactive = no such curve, though single readings can be large or run the other way; also: nearly all actives have a fitted effect of over 50% in size
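Fission yeast RE007 carrying one integrated HIV-1 vpr copy, seeded at OD 0.01 in PMG+AL medium with 23 nL pinned compound. Grown 24 h at 30 degrees; viability read by BacTiter-Glo luminescence after 5 min.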
TbPYK inhibitor = qHTS of Trypanosoma Brucei Inhibitors. pyruvate kinase (Trypanosoma brucei), Q57TT1. TbPYK enzyme, Kinase-Glo Plus ATP luminescence, 45 min. Potency, µM (highest dose often 76.8 µM), hits mostly inhibitors. 0.12% of 410,000 active. AID 624173, 2012; also: nearly all actives have a fitted effect of over 50% in size
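Activity of T. brucei pyruvate kinase was followed by Kinase-Glo Plus luminescence after the enzyme reacted 45 min at room temperature with 130 uM ADP (final) and substrate. Test compounds were added before ADP at multiple concentrations.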
FBPA Giardia inh = qHTS Assay for Inhibitors of Fructose-1,6-bisphosphate Aldolase from Giardia Lamblia | A8B2U2 | purified Giardia FBPA | Potency, µM (doses to about 59.6 µM), usual class: inhibitors | 0.71% of 290,000 active; also: nearly all actives have a fitted effect of over 55% in size
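40 nM FBPA preincubated 10 min at RT with compound (up to 57.5 uM final), then substrate plus GAPDH/TPI/NAD/arsenate coupling and diaphorase/resazurin added. Fluorescence read after 20 min at RT, 525/598 nm.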
Hits are given with their value; n = inactive; u = inconclusive; x = no result given; ! = a repeat was not active; [ ] = another dose, or the depositor's remark. Unless noted, calls follow the shape of the dose curve; as a rule, active = well fitted curve in the direction sought with a large enough effect; inconclusive = small, poorly fitted or top-dose-only effect, or another doubt; inactive = no such curve, though single readings can be large; an effect the other way counts as inactive or inconclusive.

SMILES	LmPK inhibitor	RE007 growth inh	TbPYK inhibitor	FBPA Giardia inh
Cc1nn2c(=O)cc(COC(=O)c3cccc(NC(=O)c4cccs4)c3)nc2s1	x	x	n	x
Cc1cccc(N2C(=O)CC(Sc3ccccc3C(=O)O)C2=O)c1 (stereo not given)	n	5.6µM	n	n
Cc1ccc(N2C(=O)CC(Sc3ccccc3C(=O)O)C2=O)cc1C (stereo not given)	n	14µM	n	n
Cc1cc(-c2ccc(N=Nc3ccc4c(S(=O)(=O)O)cc(S(=O)(=O)O)c(N)c4c3O)c(C)c2)ccc1N=Nc1ccc2c(S(=O)(=O)O)cc(S(=O)(=O)O)c(N)c2c1O	x	x	u	22µM
CC(=O)Nc1n[nH]c(=S)s1	x	n	u	x
c1ccc(-c2nn[nH]n2)cc1	n	n	n	n
O=C1C2C3C=CC(C3=C3CCCCC3)C2C(=O)N1c1ccccc1 (stereo not given)	n	35µM	n	n
O=[N+]([O-])c1ccc(S(=O)Cc2ccccc2)c([N+](=O)[O-])c1 (stereo not given)	x	5.6µM	n	x
O=[N+]([O-])c1cccc(SSc2cccc([N+](=O)[O-])c2)c1	x	u	11µM	x
COc1cc(NS(=O)(=O)c2cccc([N+](=O)[O-])c2)c2ncccc2c1	x	x	x	15.8µM
CC(=O)N(c1ccccc1C)C1CCCC1	n	n	n	n
COc1cc2c(cc1OC)C(c1ccc(-c3ccc(Cl)c(Cl)c3)o1)=NCC2	13µM	32µM	n	n
Cc1ccc(C)c(CSC2=NC(C)(C)Nc3ccccc32)c1	x	x	n	x
CN(C)C(=O)Oc1ccc(OCc2nc3ccccc3[nH]2)cc1	7.1µM	u	u	n
CN(C)c1ccc(N2C(=O)CC(Sc3ccccc3C(=O)O)C2=O)cc1 (stereo not given)	n	6.3µM	n	n
N/C(=N\N=C\c1cccc([N+](=O)[O-])c1)c1nonc1N	n	n	n	n
CC(C)C[C@H](NC(=O)[C@H](CC(C)C)NC(=O)[C@@H](Cc1c[nH]c2ccccc12)NC(=O)[C@H](Cc1ccccc1)NC(=O)[C@@H](Cc1c[nH]c2ccccc12)NC(=O)[C@H](CCC(N)=O)NC(=O)[C@H](CCC(N)=O)NC(=O)[C@@H]1CCCN1C(=O)[C@H](CCCCN)NC(=O)[C@@H]1CCCN1C(=O)[C@@H](CCCNC(=N)N)NC(=O)[C@@H]1CCCN1C(=O)CNC(=O)[C@H](CC(C)C)NC(=O)[C@H](CC(C)C)NC(=O)[C@H](Cc1ccc(O)cc1)NC(=O)CNC(=O)[C@H](C)NC(=O)[C@H](CO)NC(=O)[C@H](CC(N)=O)NC(=O)[C@H](CC(C)C)NC(=O)[C@@H](NC(=O)[C@H](Cc1c[nH]c2ccccc12)NC(=O)CN)[C@@H](C)O)C(N)=O	x	x	x	n
Cc1cc(OC(C)C(=O)N2CCC(c3nc4ccccc4o3)CC2)ccc1Cl (stereo not given)	x	x	n	x
O=C1C(c2c(O)[nH]c3ccccc23)=Nc2ccccc21	u	n[18.4 µM]	n	n
COc1ccc(OC2C=CC(C#Cc3ccc(C(C)(C)C)cc3)OC2CO)cc1 (stereo not given)	x	x	x	n[12.9 µM]
COc1ccc(NC(=O)Cn2c(C)cc3ccccc3c2=O)c(OC)c1	x	x	n	x
CCOC(=O)c1ccc(N/C=C/C(=O)c2ccco2)cc1	14µM	n	n	n
Cc1nc(-c2ccc(NC(=O)c3ccccc3)cc2)cs1	n	44.7µM	u	n
Cc1cccc(N2CCN(C(=O)c3cnn(-c4ccccc4Cl)c3C3CCN(C(=O)OC(C)(C)C)CC3)CC2C)c1 (stereo not given)	x	x	n	x
O=C1CC(c2ccccc2)Cc2[nH]c(=O)c(-c3nc(-c4cccc(Cl)c4)cs3)cc21 (stereo not given)	x	x	n	x
SMILES	LmPK inhibitor	RE007 growth inh	TbPYK inhibitor	FBPA Giardia inh
O=C(C1CCN(C2CC(=O)N(c3ccc(F)cc3)C2=O)CC1)N1CCOCC1 (stereo not given)	n	50µM	n	n
COc1ccc(N2C(=O)CC(Sc3nnnn3-c3ccc(F)cc3)C2=O)cc1 (stereo not given)	n	16µM	n	n
O=[N+]([O-])c1ccc(N2CCOCC2)cc1O	n	n	n	n
CCC1(C)Cc2c(sc3nc(SCC(=O)O)[nH]c(=O)c23)CO1 (stereo not given)	18µM	n	u	n
CSc1nc(O)c(N=Nc2ccc(F)cc2F)c(=O)[nH]1	16µM	25µM	n	n
O=C1C=C(CO)OCC1=O	x	x	n	x
O=c1c2ccccc2cnn1CCOc1ccccc1	13µM	n	u	n
CCOC(=O)c1c(C)nc(C(Cl)(Cl)Cl)nc1N	n	n	n	u
CCOC(=O)/C(=C/c1ccc(OC(=O)c2ccccc2)cc1)C(C)=O	n	28µM	n	n
O=C(Nc1cccc(O)c1)c1noc2c1CCCCC2	11.2µM	n	n	n
Cc1oc(C)c2c(=O)ccc3c(c12)OC(N)=C(C#N)C3c1ccc(F)cc1 (stereo not given)	n	n	n	5.6µM
CN1CCC(c2c[nH]c3ccc(O)cc23)CC1	x	n	n	2µM!
O=c1c2cc(C(F)(F)F)ccc2sn1-c1ccccc1	x	8.9µM	7.1µM	x
CC(C)C[C@@H](CC(=O)N[C@H](CC(=O)N[C@@H]1CCCC[C@H]1C(=O)N[C@H](CC(=O)N[C@@H](CCC(=O)O)CC(=O)O)CC(C)C)C(C)C)NC(=O)[C@@H]1CNCC[C@H]1N	x	x	x	n
